Screens: PubChem BioAssay, National Center for Advancing Translational Sciences (NCATS)
In the library only some 21% were active in any assay of this set; here they are far more common.
FBPA Giardia inh: inhibitors of Giardia lamblia fructose-1,6-bisphosphate aldolase; purified Giardia FBPA; Potency, µM (titrated, usually from 59.6 µM), usual class: inhibitors; hit rate 0.71% among 290,000; further: nearly all actives have a fitted effect of over 55% in size
Target sequence (A8B2U2 whole entry, looked up): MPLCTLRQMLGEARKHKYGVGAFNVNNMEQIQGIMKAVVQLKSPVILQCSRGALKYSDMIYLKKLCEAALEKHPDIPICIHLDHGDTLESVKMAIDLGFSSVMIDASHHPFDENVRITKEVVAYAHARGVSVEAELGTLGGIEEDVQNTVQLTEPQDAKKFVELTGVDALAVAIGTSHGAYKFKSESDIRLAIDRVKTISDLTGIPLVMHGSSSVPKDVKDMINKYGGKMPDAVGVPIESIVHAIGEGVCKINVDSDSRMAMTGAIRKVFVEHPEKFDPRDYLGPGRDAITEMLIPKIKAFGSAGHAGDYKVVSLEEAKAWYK
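Giardia FBPA (40 nM reagent) was preincubated 10 min at RT with compound (up to 57.5 uM final), then substrate plus GAPDH/TPI/NAD/arsenate coupling system with diaphorase/resazurin was added; resorufin fluorescence (525/598 nm) was read after 20 min.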
Pf growth 48h: inhibits P. falciparum growth in the first generation, 48 h; P. falciparum luciferase growth in erythrocytes, 48 h; Potency, µM (series often up to 28.7 µM), actives largely listed as inhibitors; hit rate 5.9% among 310,000; AID 504832
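Luciferase-expressing P. falciparum in infected erythrocytes (2% hematocrit, 0.1% parasitemia final) in RPMI 1640/0.5% Albumax were exposed to compound for 48 hours at 37 C, 5% CO2; growth read as luminescence.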
Shiga inhibitor: blocks Shiga toxin action in Vero cells; hit rate 9.2% among 290,000; Vero cells, Shiga toxin protein synthesis inhibition reporter; inhibition, % at 38.7 µM; AID 2315; in the data active means inhibition mostly above about 28%, no sharp cut-off; inactive means mostly below about 43%
Cycloheximide cs: counter-screen hit for Shiga toxin inhibitors, cycloheximide; cell reporter, cycloheximide protein synthesis inhibition counterscreen; max response, %; hit rate 12% among 300,000; in the data active means max response mostly above about 13%, no sharp cut-off; inactive means mostly below about 14%; further: read at 38.3 µM for the half of the compounds with a filed dose
NS1 function inh: influenza NS1 inhibition. Potency, µM (top dose mostly 46.1 µM). hit rate 0.4% among 270,000; calls by dose curve; further: actives are rising curves; nearly all actives have a fitted effect of over 50% in size
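Read-out: OD600 growth recovery of NS1-expressing budding yeast. Cells grown overnight at 30C in -URA glucose medium, washed, resuspended and diluted 1:100 in 2% galactose assay medium, pH 6.0. Same strain lacking NS1 served as positive control.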
Pf growth 96h: P. falciparum growth inhibition at 96 hours | P. falciparum luciferase reporter growth, 96 h | Potency, µM (highest dose often 28.7 µM), usual class: inhibitors | hit rate 6.9% among 320,000 | AID 504834
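96 h incubation, 37 C, 5% CO2, of luciferase-reporter P. falciparum-infected RBCs (2% hematocrit, 0.05% parasitemia final) with test compounds; endpoint luminescence.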
Each line names hits and unclear results; the compound was inactive in the other large screens. Unless noted, the call rests on the fitted dose curve; in most records, active means well fitted curve in the direction sought with a large enough effect; inconclusive means small, poorly fitted or top-dose-only effect, or another doubt; inactive means no such curve, though single readings can be large; an effect the other way counts as inactive or inconclusive.

Nc1ccc(/C=C/c2ccc(N)cc2S(=O)(=O)O)c(S(=O)(=O)O)c1	none (no result: FBPA Giardia inh, Shiga inhibitor, Cycloheximide cs, NS1 function inh)
COC(=O)c1ccc(OC(=O)CS(=O)c2ccccc2[N+](=O)[O-])cc1 (stereo not given)	none
CN(C)c1ccc(C(=O)Nc2nc3c(s2)CCCC3)cc1	Shiga inhibitor 21, Cycloheximide cs 45
FC(F)(F)c1ccc(C2[C@H]3CN(CC4CCCCC4)[C@H](c4ccccc4)C34CC2(c2cccnc2)C4)cc1 (stereo not given in full)	Pf growth 48h 3.29µM, Pf growth 96h 3.29µM
Cc1ccc(NS(=O)(=O)c2ccc3c(c2)oc(=O)n3C)cc1C	none
COc1ccc(Nc2nc(-c3cccnc3)cs2)c(OC)c1	Pf growth 48h inconclusive, Shiga inhibitor 38, Cycloheximide cs 37
Cn1c(=O)c2[nH]c(CCCCC(=O)O)nc2n(C)c1=O	none (no result: FBPA Giardia inh, Pf growth 48h, Shiga inhibitor, Cycloheximide cs, Pf growth 96h)
CCCC(C(=O)NC1CCCC1)N(CC1CCCO1)C(=O)CNS(=O)(=O)c1ccc(F)cc1 (stereo not given)	Pf growth 96h inconclusive
Fc1cccc(F)c1/C=N/N1CCOCC1	none (no result: NS1 function inh)
CCOc1cc(/C=N/N2C(=O)NC3(CCCCC3)C2=O)cc(Br)c1O	none (no result: NS1 function inh)
Cc1ccc2nc(NC(=O)CSCc3ccccc3)sc2c1	Pf growth 96h inconclusive (no result: Pf growth 48h)
CCCCCCCCCCCC(=O)[O][Sn]([CH2]CCC)([CH2]CCC)[O]C(=O)CCCCCCCCCCC	none (no result: FBPA Giardia inh, Shiga inhibitor, Cycloheximide cs, NS1 function inh)
Clc1ccc(C2[C@H]3CN(CC4CCCCC4)[C@H](c4ccccc4)C34CC2(c2ccccc2)C4)cn1 (stereo not given in full)	Pf growth 48h inconclusive, Pf growth 96h inconclusive
COc1ccc(CCNC(=O)c2cc3c(=O)n4cccc(C)c4nc3n(Cc3ccncc3)c2=N)cc1	none (no result: Pf growth 96h)
S=C(c1ccc(-c2ccc(Cl)cc2Cl)o1)N1CCCC1	Pf growth 48h inconclusive, Cycloheximide cs 18, Pf growth 96h inconclusive
CCN(CC(=O)NCc1ccc(Cl)cc1)C(=O)CNS(=O)(=O)c1ccc(NC(C)=O)cc1	Pf growth 48h 11.7µM, Pf growth 96h inconclusive (no result: FBPA Giardia inh)
COc1cccc(CC(=O)Nc2nc(-c3cccnc3)cs2)c1	Pf growth 96h inconclusive
O=C1c2ccccc2CCC1C(O)c1ccccn1 (stereo not given)	Cycloheximide cs 39
CN=c1scc(-c2ccccc2F)n1/N=C(\C)c1cccnc1	Shiga inhibitor 149, Cycloheximide cs 48, Pf growth 96h inconclusive
CC(C)c1ccc(/C=C(\NC(=O)c2ccccc2)C(=O)NCCN2CCOCC2)cc1	Pf growth 96h inconclusive (no result: FBPA Giardia inh)
CCCC[C@@H]1C[C@H]1C(NC(=O)c1ccccc1)c1ccc(-c2ccccc2)cc1 (stereo not given in full)	none (no result: Pf growth 48h, Shiga inhibitor, Cycloheximide cs, NS1 function inh, Pf growth 96h)
OB(O)O	none (no result: FBPA Giardia inh, Shiga inhibitor, Cycloheximide cs, NS1 function inh)
CCOc1ccc(-c2c(C(=O)N/N=C/c3ccc(C)cc3)nnn2-c2nonc2N)cc1	Pf growth 48h inconclusive
O=C(CN1C(=O)NC2(CCCC2)C1=O)NNC(=O)c1ccccc1	none (no result: FBPA Giardia inh, Shiga inhibitor, Cycloheximide cs, NS1 function inh)
CN1CCc2c(sc3nc(SCC(=O)N4CCOCC4)n(-c4ccc(Cl)cc4)c(=O)c23)C1	Pf growth 48h inconclusive
Cc1cccc(OCc2nc(C#N)c(NCc3ccc4c(c3)OCO4)o2)c1	Cycloheximide cs 42 (no result: Pf growth 48h)
COc1ccc(-c2noc(=O)n2CC(=O)N2CCC(Cc3ccccc3)CC2)cc1	Pf growth 48h inconclusive
CC1CCN(Cc2c(C(=O)N/N=C/c3ccc(C(C)C)cc3)nnn2-c2nonc2N)CC1	Pf growth 48h inconclusive, Pf growth 96h 1.7µM
COc1ccccc1Nc1nc(C2(C)CCC(=O)O2)cs1 (stereo not given)	Shiga inhibitor 62, Cycloheximide cs 52
CCC(=O)Nc1ccc(S(=O)(=O)Nc2c(C)nc3nc[nH]n3c2=O)cc1	Pf growth 96h 10µM
COc1cc(C(CC(=O)Nc2ccccn2)N2Cc3ccccc3C2=O)cc(OC)c1OC (stereo not given)	Pf growth 48h inconclusive, Pf growth 96h inconclusive
COc1cccc(NC(=O)Cc2c(O)c3ccccc3[nH]c2=O)c1	Pf growth 96h inconclusive (no result: Pf growth 48h)
CNc1nc(N)c(C(=O)C23CC4CC(CC(C4)C2)C3)s1	none
CCOP(=O)(OCC)C(Nc1cccc(C(F)(F)F)c1)c1ccc(C)cc1 (stereo not given)	Pf growth 48h 10µM, Pf growth 96h inconclusive
O=C(Nc1cccc2ccccc12)/C(Cl)=C/c1ccccc1	Shiga inhibitor 82, Cycloheximide cs 42
COc1cc(C(=O)NC2CCCc3c2cnn3-c2ccccc2F)cc(OC)c1OC (stereo not given)	Pf growth 48h inconclusive, Pf growth 96h 3.3µM (no result: FBPA Giardia inh)
Cc1occc1-c1nnc(SCC(=O)N2CCCCC2C)o1 (stereo not given)	none (no result: FBPA Giardia inh, Shiga inhibitor, Cycloheximide cs, NS1 function inh)
O=C1C(=O)N(Cc2ccncc2)C(c2cccc(O)c2)/C1=C(\O)c1ccc2c(c1)OCCO2 (stereo not given)	Shiga inhibitor 78.1, Cycloheximide cs 32.0
NC1=NC[C@H](CC2CCCCC2)N1CCc1cc(C(F)(F)F)cc(C(F)(F)F)c1	Pf growth 48h 2.9µM, Pf growth 96h 2.3µM
CC1CCN(Cc2c(C(=O)N/N=C/c3ccc(C(C)(C)C)cc3)nnn2-c2nonc2N)CC1	Pf growth 48h inconclusive, Pf growth 96h inconclusive
Cc1ccc(NC(=O)COC(=O)Cc2csc(-c3ccc(Cl)cc3)n2)cc1C	Shiga inhibitor active, Cycloheximide cs 23
Cn1c(=O)c2cc(S(=O)(=O)NC(C(=O)Nc3cccc(F)c3)c3ccccc3)ccc2n(C)c1=O (stereo not given)	Pf growth 96h inconclusive (no result: Pf growth 48h)
